Bioassay records from PubChem.
TrxR1 substrate – qHTS Assay for Substrates of Mammalian Selenoprotein Thioredoxin Reductase 1 (TrxR1): qHTS. Potency, µM (series often up to 114 µM), for inactives: at the top dose activity change, negative = substrate turnover. AID 588456, 2011. Thioredoxin reductase 1, cytoplasmic (Rattus norvegicus), O89049. purified TrxR1 substrate turnover, NADPH consumption readout. actives 0.01% (n = 390,000); further: potency means the concentration at half of the fitted maximal effect; nearly all actives have a fitted effect of over 50% in size
Target sequence (O89049 whole entry, looked up): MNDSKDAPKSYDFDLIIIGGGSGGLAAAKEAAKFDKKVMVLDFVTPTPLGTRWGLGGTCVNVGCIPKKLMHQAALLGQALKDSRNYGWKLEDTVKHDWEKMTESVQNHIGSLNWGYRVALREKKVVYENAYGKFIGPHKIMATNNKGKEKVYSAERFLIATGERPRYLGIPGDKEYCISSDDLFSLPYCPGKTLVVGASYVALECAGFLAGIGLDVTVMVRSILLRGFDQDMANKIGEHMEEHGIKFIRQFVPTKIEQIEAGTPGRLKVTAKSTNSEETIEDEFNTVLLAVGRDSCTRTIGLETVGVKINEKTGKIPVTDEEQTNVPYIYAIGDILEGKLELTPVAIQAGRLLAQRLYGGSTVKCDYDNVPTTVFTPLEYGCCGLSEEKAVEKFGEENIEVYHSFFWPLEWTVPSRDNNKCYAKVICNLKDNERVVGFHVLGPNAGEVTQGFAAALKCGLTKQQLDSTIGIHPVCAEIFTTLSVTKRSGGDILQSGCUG
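Rat TrxR1, dispensed at 90 nM, was prereduced with 400 uM NADPH (final) for 5 min at ~22 deg C, then incubated with compound 15 min before 400 uM selenite. A first-read NADPH fluorescence drop versus no-compound background flagged substrates.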
GALK inh – qHTS Assay for Inhibitors of Human Galactokinase (GALK) | P51570 | Purified GALK, Kinase-Glo residual ATP luminescence | Potency, µM (top dose mostly 57.5 µM), inactives show at the top dose activity change, negative = inhibition, usual class: inhibitors | actives 0.007% (n = 270,000) | AID 1868, 2009; further: potency means the concentration at half of the fitted maximal effect
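ATP-depletion format; final 35 uM ATP, 100 uM D-galactose, 5 nM enzyme; pH 8.0 HEPES/Mg2+ buffer; 60 min RT; luminescence read 10 min after detection reagent.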
TrxR1 inh – qHTS Assay for Inhibitors of Mammalian Selenoprotein Thioredoxin Reductase 1 (TrxR1): qHTS. Thioredoxin reductase 1, cytoplasmic (Rattus norvegicus), O89049. recombinant rTrxR1, NADPH fluorescence consumption, selenite substrate. Potency, µM (doses to about 114 µM), for the others: at the highest dose activity change, negative = inhibition, actives largely listed as inhibitors. actives 1% (n = 390,000); further: potency means the concentration at half of the fitted maximal effect; nearly all actives have a fitted effect of over 65% in size
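Rat TrxR1 (90 nM in the dispensed reagent) was pre-reduced with 400 uM NADPH for 5 min at room temperature, then incubated with compound for 15 min. After 400 uM selenite was added, NADPH fluorescence (Ex 340/Em 450 nm) was followed for 8 min.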
FBPA coupling cs – qHTS Assay for Inhibitors of Fructose-1,6-bisphosphate Aldolase from Giardia Lamblia: Coupling assay counterscreen; AID 2472, 2010; coupling enzyme system counterscreen, AmpLite Red fluorescence; actives 0.67% (n = 290,000); activity change, negative = inhibition, % at 58.2 µM, hits read low; in the data active means activity change below about -30%
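Fluorescence at 525 nm excitation and 598 nm emission measured inhibition of the coupled detection system without aldolase. Compounds (at 57.5 uM final) were preincubated 10 min at room temperature with coupling enzyme reagent before a 20 min substrate/AmpLite Red step.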
USP1-UAF1 inh – Inhibitors of USP1/UAF1: Primary Screen; actives 0.23% (n = 390,000); Potency, µM (titrated, usually from 57.1 µM), for the others: top-dose activity change, negative = inhibition, actives largely listed as inhibitors; recombinant USP1/UAF1, Ub-Rhodamine cleavage fluorescence; Ubiquitin carboxyl-terminal hydrolase 1 (Homo sapiens), O94782; AID 743255, 2014; further: potency means the concentration at half of the fitted maximal effect; nearly all actives have a fitted effect of over 60% in size
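USP1/UAF1 complex (1 nM) preincubated 15 min at room temperature with compound, then Ub-Rho substrate (150 nM final) added. Kinetic fluorescence at 480/540 nm over 6 reads at 60 s intervals; 50 mM HEPES pH 7.8, 0.5 mM EDTA, 0.1 mg/ml BSA, 1 mM TCEP, 0.01% Tween-20.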
The depositor's hits bear a star; ? = inconclusive; / = not tested or not shown; ! = a repeat was not active; [ ] = dose if it differs, or a comment. This is a sample that favours compounds with a hit; in the whole collection about 1.5% have one here. Unless noted, the call rests on the fitted dose curve; in most records, active means well fitted curve in the direction sought with a large enough effect; inconclusive means small, poorly fitted or top-dose-only effect, or another doubt; inactive means no such curve, though single readings can be large; an effect the other way counts as inactive or inconclusive. On the % scale 0 is the no-effect control and ±100 the full control effect.

SMILES | TrxR1 substrate | GALK inh | TrxR1 inh | FBPA coupling cs | USP1-UAF1 inh
NC1=C(Br)C(=O)c2ccccc2C1=O | 8%[57.1 µM] | -4% | 15%[11.4 µM] | -19 | 8.9µM*
CC1OC(O[C@H]2C[C@@H](O)[C@]3(CO)[C@H]4[C@H](O)C[C@]5(C)[C@@H](C6=CC(=O)OC6)CC[C@]5(O)[C@@H]4CC[C@]3(O)C2)C(O)C(O)C1O (stereo partly drawn) | 4% | / | 6% | / | /
C[C@@H]1C[C@H](C)C[C@H](C)[C@@H](O)CC(=O)O[C@H]([C@H]2CCC[C@H]2C(=O)O)C/C=C/C=C(/C#N)[C@H](O)[C@@H](C)C1 | / | / | / | -2 | /
C[C@H]1COC2=C1C(=O)C(=O)c1c2ccc2c1CCCC2(C)C | -7% | 3% | 28µM* | -23 | 32µM*
O=C1NC(=O)C(=Cc2ccc(OCCOc3ccc([N+](=O)[O-])cc3)cc2)C(=O)N1 | -5% | 9% | 35µM* | 4 | -11%
CC1(C)[C@H](C(=O)O[C@H](C#N)c2cccc(Oc3ccccc3)c2)[C@@H]1C=C(Br)Br | / | / | / | 0 | /
CN1C(=O)/C(=C/c2ccc(Cl)s2)C(=O)NC1=S | 5% | -2% | 8.9µM* | -1 | -15%
Cc1nn(Cc2ccccc2)c(C)c1C=C1C(=O)NC(=S)NC1=O | -4% | -1% | 8.9µM* | 5 | -3%
CSc1ncc(/C=C2/C(=O)NC(=O)N(c3ccc(C(C)C)cc3)C2=O)cn1 | 0% | 3% | 10µM* | -1 | -19%
O=C(Oc1ccccc1)N1CCC[C@@]2(CCN(C(c3ccccc3)c3ccccc3)C2)C1 | / | / | / | -34* | /
Nc1ccc2ccccc2c1 | 55% | / | -15% | / | -5%
O=C(Oc1ccccc1)N1CCC2(CCCN(C(c3ccccc3)c3ccccc3)C2)CC1 | / | / | / | 0 | /
CCCCc1ccc(C(=O)O)nc1 | 3%[57.1 µM] | / | 6%[57.1 µM] | -67*! | -19%
CNc1cc(Cl)c2nonc2c1[N+](=O)[O-] | -2%[57.1 µM] | 1% | 0.35µM* | -12 | -22%
Cc1ncc2n1-c1ccc(Cl)cc1C(c1ccccc1F)=NC2O (stereo not drawn) | / | / | / | 7 | /
CCOC(=O)c1c(/N=C/c2c(O)n(-c3ccc(F)cc3)c(=S)[nH]c2=O)sc2c1CCCC2 | -13% | -1% | -11% | -1 | -6%
O=C1NC(=S)N(C2CC2)C(=O)/C1=C/c1ccc2c(c1)CCN2CCCCl | -10% | 0% | 7.9µM* | -15 | -9%
COC1(C)CC(c2ccccc2)c2c(c3ccccc3oc2=O)O1 (stereo not drawn) | / | / | / | -1 | /
c1nc[n]([Sn]([CH]2CCCCC2)([CH]2CCCCC2)[CH]2CCCCC2)n1 | / | / | / | 1 | /
CCC(C)(C)O | / | / | / | -1 | /
Cc1ccc(OCC(=O)N2CCN(CCc3ccncc3)CC2)cc1C | 2% | / | 79µM* | / | -9%
CCC(C)N1C(=O)/C(=C\c2ccc(N3CCCCCC3)cc2)C(=O)NC1=S (stereo not drawn) | 5%[57.1 µM] | 0% | 8.9µM* | 1 | -7%
COCCNC(=O)c1c(NC(=O)c2ccc(Br)o2)n(Cc2ccccc2)c2nc3ccccc3nc12 | 23% | / | -36% | -44* | ?
CCCOc1ccc(C(=O)Nc2ccc(-c3cc4ccccc4oc3=O)c(C)c2)cc1 | 150% | / | 65% | / | -11%
CCCNC(=O)c1c(N)n(Cc2ccc3c(c2)OCO3)c2nc3ccccc3nc12 | 20% | -1% | 24% | -21 | -5%
SMILES | TrxR1 substrate | GALK inh | TrxR1 inh | FBPA coupling cs | USP1-UAF1 inh
c1ccc(CN2CCC3(CCNCC3)CC2)cc1 | / | / | / | 3 | /
CCCCN1C(=O)NC(=O)/C(=C/c2cnc(SC)nc2)C1=O | 3%[57.1 µM] | -1% | ? | 7 | -6%
CCOc1cc(C=C2C(=O)NC(=O)NC2=O)ccc1OS(=O)(=O)c1ccccc1 | 3%[57.1 µM] | 0% | ? | -5 | -8%
CC1Oc2cc3c(-c4c(O)cc(O)c5c(O)c6c(cc45)OC(C)C(C)C6=O)c(O)cc(O)c3c(O)c2C(=O)C1C (stereo not drawn) | -15% | -13% | -20% | -18 | 13µM*
CN1/C(=C\C=C\C2=[N+](C)c3ccc4ccccc4c3C2(C)C)C(C)(C)c2ccccc21 | / | 10% | / | / | /
CSc1ncc(/C=C2/C(=O)NC(=O)N(C3CCCCC3)C2=O)cn1 | 7%[57.1 µM] | 0% | 11µM* | 9 | -11%
NC(=O)OCCCc1ccccc1 | 1% | / | 7% | / | -15%
O=C1NC(=O)N(Cc2ccc(F)cc2)C(=O)/C1=C/c1cccs1 | 14%[57.1 µM] | 4% | 18µM* | 5 | -6%
CC(C)CCNC(=O)c1c(N)n(Cc2ccc3c(c2)OCO3)c2nc3ccccc3nc12 | 84% | 2% | 48% | -33* | ?
CC(C)C(=O)NC(Oc1ccccc1Cl)C(Cl)(Cl)Cl (stereo not drawn) | -1%[57.1 µM] | 0% | 8.9µM* | -1 | -15%
Cc1ccc(C)c(N2CCN(c3nc4ccc(Cl)cc4n4cnnc34)CC2)c1 | 30% | / | 11% | / | ?
CC(=O)Nc1ccc(C=C2C(=O)NC(=O)NC2=O)cc1 | 12%[57.1 µM] | / | -50%[57.1 µM] | / | 1%
COc1ccc2c(c[n+](C)c3c4cc5c(cc4ccc23)OCO5)c1OC | ? | / | ? | -39*! | /
CN(C)c1ccc(C=C2C(=O)NC(=O)NC2=O)cc1 | 2%[57.1 µM] | / | -8%[2.29 µM] | / | -12%
CCN1C(=O)/C(=C/c2ccc3c(c2)CCN3CCCCl)C(=O)NC1=S | -5% | -2% | 28µM* | 1 | -19%
O=C1C(=O)c2cccc3cccc1c23 | 9% | / | 26% | 6 | -14%
COCCNC(=O)c1c(N)n(CCC(C)C)c2nc3ccccc3nc12 | 106% | 0% | -4% | -36* | ?
O=C(O)CCC(=O)NCCC1=c2ccccc2=N/C1=C\c1c(O)n(Cc2ccc(F)cc2)c(=S)[nH]c1=O | 6% | -15% | 35µM* | 4 | -10%
CCN1/C(=C/C=C/C2=[N+](CC)c3ccccc3C2(C)C)C(C)(C)c2ccccc21 | / | / | / | / | 25µM*
c1ccc(Nc2ccc(Nc3ccccc3)cc2)cc1 | 3% | / | -11% | / | -2%
O=C(Cc1ccccc1)NC(Oc1ccccc1Cl)C(Cl)(Cl)Cl (stereo not drawn) | 10%[57.1 µM] | 0% | ? | -2 | -13%
CCCCC/C=C\C/C=C\C/C=C\C/C=C\CCCC(=O)N(Cc1ccc(O)c(Cl)c1)Cc1ccc(O)c(Cl)c1 | / | / | / | 4 | /
CCN(CC)c1ccc(C=C2C(=O)NC(=S)NC2=O)cc1 | -5% | 0% | 4.5µM* | -26 | -18%
CCN(CCO)c1ccc(N=Cc2c(O)n(C)c(=S)[nH]c2=O)cc1 | -7% | 0% | -13% | -47* | ?
CC(=O)NC(Cc1ccc(N(CCCl)CCCl)cc1)C(=O)NC(C(=O)O)C(C)C (stereo not drawn) | 5%[57.1 µM] | 1% | ? | -2 | -9%
